Broadly, the inhibition is the relative decrease from the control value, in per cent.

Common to all, as to assay type: functional
Experiment [1] deals with Solute carrier family 2, facilitated glucose transporter member 1 (Homo sapiens) (UniProt P11166). The experiment is described as follows: ST_JUDE_LEISH: Cytotoxicity at 2uM final concentration against transgenic Leishmania Mexicana promastigotes LmGLUT1 that are glucose transport deficient and complemented with the human glucose transporter GLUT1. Activity is measured by DNA content using SYBR green in vitro.

The target in experiment [2] is Hexose transporter 1 (Plasmodium falciparum) (UniProt O97467). The experiment is described as follows: ST_JUDE_LEISH: Cytotoxicity at 2uM final concentration against transgenic Leishmania Mexicana promastigotes LmPfHT that are glucose transport deficient and complemented with the Plasmodium falciparum hexose transporter. Activity is measured by DNA content using SYBR green in vitro.

Experiment [3] deals with Glucose transporter (Leishmania mexicana) (UniProt O61059). The experiment is described as follows: ST_JUDE_LEISH: Cytotoxicity at 2uM final concentration against transgenic Leishmania Mexicana promastigotes LmGT2 that are glucose transport deficient and complemented with the L. Mexicana glucose transporter 2. Activity is measured by DNA content using SYBR green in vitro.

Solute carrier family 2, facilitated glucose transporter member 1 (Homo sapiens), sequence (P11166 whole entry): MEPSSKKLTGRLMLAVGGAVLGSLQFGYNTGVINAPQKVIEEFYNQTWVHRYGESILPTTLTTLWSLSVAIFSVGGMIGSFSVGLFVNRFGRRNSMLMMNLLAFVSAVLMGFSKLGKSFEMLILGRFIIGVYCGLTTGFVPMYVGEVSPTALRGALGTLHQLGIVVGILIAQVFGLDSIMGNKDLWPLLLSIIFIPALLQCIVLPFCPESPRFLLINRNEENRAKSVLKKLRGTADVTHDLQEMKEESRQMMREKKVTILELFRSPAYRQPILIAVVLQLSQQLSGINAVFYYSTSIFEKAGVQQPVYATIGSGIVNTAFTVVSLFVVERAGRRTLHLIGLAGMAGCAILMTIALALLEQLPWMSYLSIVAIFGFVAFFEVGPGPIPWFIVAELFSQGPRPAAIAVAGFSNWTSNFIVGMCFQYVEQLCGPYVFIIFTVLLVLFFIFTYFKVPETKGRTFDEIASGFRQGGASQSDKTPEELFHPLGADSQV

Take `CC(C)N1CCC(NC(=O)N2CCCN(c3ncnc4cc(-c5ccccc5)sc34)CC2)CC1`: the inhibition was 2.91% in experiment [1], 2.28% in experiment [2] and 0.31% in experiment [3].
With `COc1cccc(OC(C)(C)c2nc(N[C@@H](C)c3ccccc3)c3cn[nH]c3n2)c1`, the inhibition in experiment [1] is 1.92%; in experiment [2], -1.84%; in experiment [3], -1.65%.
For `CCN(CCCN1CCCC1)c1cc(C)nc(Nc2ccc(Cl)cc2)n1`, in that order: 1.46%, 1.37% and -0.13%.
In the case of `Nc1nc(N)c2c(Cl)c(N(Cc3ccccc3)Cc3ccccc3)ccc2n1`, the inhibition was 23.6% in experiment [1], 23.5% in experiment [2] and 7.75% in experiment [3].
With `CCc1ccc(CN2CCC(CNC(=O)c3cc(-c4cccc(Cl)c4)cs3)C2)cc1` (stereo not given), the results for the inhibition in experiment [1], in experiment [2] and in experiment [3] were -0.66%, -0.84% and -4.94%, respectively.
For `Cc1nnc2c(NC(=O)NC3CCCC3)cc3cc(-c4ccc(CN5CCN(C)CC5)cc4)ccc3n12`, in that order: 7.2%, 4.95% and 4.79%.
For `Cc1ccc(CNC(=O)[C@H](CC(C)C)Nc2cc(C)nc(NCc3ccccc3C)n2)cc1`, in that order: 4.3%, 4.62% and 3.14%.
In the case of `CCc1ccc(C(=O)NC(=O)c2ccccc2O)cc1`, the inhibition came to 3.44% in experiment [1], 3.45% in experiment [2] and 3.61% in experiment [3].
For `COc1ccc(NC(=O)/C=C/c2ccc(Cl)c(C(F)(F)F)c2)cc1OCCN(C(C)C)C(C)C`, in that order: 11.7%, 8.04% and 5.51%.
As for `CC(C)(C)c1ccc(/C=C/C(=O)NCCCCCN2CCC(c3c[nH]c4ccccc34)CC2)cc1`, the inhibition in experiment [1] was 4.78%; in experiment [2], 4.13%; in experiment [3], -1.25%.
For `O=C(/C=C/c1ccc(Cl)c(Cl)c1)NCCCCCN1CCN(C(=O)Nc2ccc(OC(F)F)cc2)CC1`, in that order: 2.15%, 1.76% and -2.1%.
Turning to `COc1cccc(C2(c3cccc(OC)c3)N=C(N)N(CCCc3ccccc3)C2=O)c1`, the inhibition was -0.49% in experiment [1], -0.23% in experiment [2] and -2.44% in experiment [3].
For `O=C(NCC1CC1)C1Cc2c([nH]c3ccc(Br)cc23)C2(CCN(CCc3ccccc3)CC2)N1` (stereo not given), in that order: 1.43%, -0.28% and 1.33%.
For `Oc1ccc(CCCNc2nc(NCc3cccc4ccccc34)nc(NC3CCNCC3)n2)cc1`, in that order: -0.36%, 3.07% and 2%.
For `COc1ccc2nccc(N(C)CC3(O)CCC(NCc4ccc5c(n4)NC(=O)CS5)CC3)c2n1` (stereo not given), in that order: 3.69%, 3.78% and 1.23%.
Turning to `COc1ccccc1CNc1ccnc(N2CC(Oc3ccc(F)cc3)C2)n1`, the results for the inhibition in experiment [1], in experiment [2] and in experiment [3] were -2.09%, 0.57% and -2.53%, respectively.
For `Nc1ccc(-c2nc3cc(Oc4ccc5[nH]c(-c6ccc(N)cc6)nc5c4)ccc3[nH]2)cc1`, in that order: -3.07%, 0.6% and -0.55%.
For `Cc1cc(N2CCN(CC3CCN(C)CC3)CC2)nc(Nc2ccc(Br)cc2)n1`, in that order: 1.44%, 2.2% and 1.74%.
For `FC(F)(F)c1ccc2[nH]c(-c3ccc(-c4cccc(CN5CCN(c6ccncc6)CC5)c4)cc3)nc2c1`, in that order: 64.9%, 53.5% and 9.81%.
On to `CCOc1cc(/C=N/Nc2nc3ccccc3[nH]2)ccc1OCc1ccc([N+](=O)[O-])cc1`, for which the inhibition amounted to 5.62% in experiment [1], 4.53% in experiment [2] and 4.41% in experiment [3].
For `CC(C)C[C@H](NC(=O)c1cc2ccccc2s1)C(=O)N[C@H]1CCN(Cc2ccc(I)c(OCCN3CCCC3)c2)C1`, in that order: -0.35%, -1.55% and -0.29%.
For `Cc1onc(-c2ccccc2)c1-c1nc(NC2CCCC(C)C2)no1` (stereo not given), in that order: 2.36%, -1.49% and 3.54%.
For `O=C(NCCN1CCCC1)c1cccc(-c2ccc(-c3nc4cc(C(F)(F)F)ccc4[nH]3)cc2)c1`, the inhibition in experiment [1] worked out at 1.29%; in experiment [2] it was 0.34%; in experiment [3], 0.32%.
Take `COc1cc2s/c(=N\C(=O)c3cccc([N+](=O)[O-])c3)n(C)c2cc1OC`: the inhibition in experiment [1] came to 9.71%; in experiment [2], 10.7%; in experiment [3], 6.9%.
For `CCN(C)c1cc(C(=O)N[C@@H](Cc2ccccc2)[C@H](O)CNC(C)(C)c2cccc(OC)c2)cc(N2CCCC2=O)c1`, in that order: 1.69%, 0.79% and 4.41%.
In the case of `COc1cccc2c1CCN(CCN1CCC(NC(=O)c3ccc(-c4cccc(Cl)c4Cl)cc3)CC1)C2`, the inhibition came out at 6.67% in experiment [1], 6.1% in experiment [2] and 5.27% in experiment [3].
With `CON(C)C(=O)[C@@H](CCCCNC(=O)OCc1ccccc1)NC(=O)OC(C)(C)C`, the inhibition in experiment [1] was -0.81%; in experiment [2] it was -1.84%; in experiment [3], -1.83%.
In the case of `COc1ccc(C2CC(=O)C3=C(C2)NC(C)=C(C(=O)OC(C)C)C3c2ccccc2F)cc1OC` (stereo not given), the inhibition in experiment [1] was found to be 13.6%; in experiment [2], 2.16%; in experiment [3], 1.65%.
For `CCCNCc1ccc(-c2ccc(CN(Cc3cccs3)C(=O)C3CCN(C)CC3)cc2)nc1`, in that order: 2.14%, 0.83% and -0.89%.
For `Cc1cccc2nc(-c3ccc(-c4cccc(NC(=O)Nc5ccc(F)c(F)c5F)c4)cc3)[nH]c12`, in that order: 2.29%, 3.05% and 0.59%.
For `Cc1cc(N2CCCN(C)CC2)nc(Nc2ccc(Cl)cc2)n1`, in that order: 1.53%, 1.73% and 2.54%.
In the case of `Cc1cccc2nc(-c3cccc(-c4ccc(NC(=O)Nc5ccc(Cl)c(Cl)c5)cc4)c3)[nH]c12`, the inhibition was 0.3% in experiment [1], -1.23% in experiment [2] and 1.91% in experiment [3].
Take `CN1CCN(CCCN(Cc2ccc(-c3cccc(CNCc4ccc5c(c4)OCO5)c3)cc2)C(=O)Nc2ccccc2)CC1`: the inhibition in experiment [1] was found to be 4.2%; in experiment [2], 4.92%; in experiment [3], 4.03%.
On to `CCOC(=O)CNCC(=O)c1ccc(OCc2ccccc2)cc1`, for which the inhibition was 1.94% in experiment [1], 0.64% in experiment [2] and 2.44% in experiment [3].
For `O=C(Nc1ccc(Cl)c(Cl)c1)Nc1ccc(F)c([N+](=O)[O-])c1`, in that order: -2.06%, 0.4% and -2.36%.

The values above are taken from ChEMBL document CHEMBL3433997, “St. Jude Leishmania screening dataset” (2016).
